Rows were chosen to be rich in hits. Some 1.8% of all compounds tested hit in one or more screens of this group.
TLR9-MyD88 block – inhibitors of human TLR9-MyD88 binding | Q9NR96+Q99836 | CHO BLA complementation TLR9-MyD88, CCF4 FRET ratio | inhibition, % at 4.98 µM | 340,000 compounds, 0.21% hits | AID 504734;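 active = inhibition above the mean over all tested compounds plus 3 SD, cut at about 21% in these data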;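 note: 0% = DMSO only wells and 100% = clavulanate BLA inhibitor control wells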
TLR4-MyD88 BLA – blocks binding of human TLR4 to MyD88; O00206+Q99836; HeLa CL3-4 TLR4/MyD88 BLA complementation, FRET ratio; inhibition, % at 8.4 µM; 200,000 compounds, 0.18% hits; AID 861; in the data active = inhibition above about 25%;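 note: 0% = vehicle and 100% = reference inhibitor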
m5-HT2A agonist – agonists of mouse serotonin 5-HT2A receptor (HTR2A); P35363; CHO-K1 mHTR2A beta-arrestin complementation, luminescence; percent of 30 µM serotonin response; activation, % at 7.6 µM; 360,000 compounds, 0.66% hits; AID 624169;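 active = activation above a run cutoff, the mean activation of all tested compounds plus 3 SD, cut at about 14% in these data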;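 note: 0% = plate median of compound wells and 100% = 30 µM serotonin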
NOD2-RIPK2 inh – blocks binding of human NOD2 to RIPK2 | O43353 | AID 624267 | 360,000 compounds, 0.38% hits | CHO BLA complementation NOD2-RIPK2, CCF4 ratio | inhibition, % at 4.98 µM; in the data active = inhibition above about 21%;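 note: 0% = vehicle only and 100% = reference blocker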
Rtt109 HAT inh – inhibitors of Candida albicans Rtt109/Vps75 histone acetyltransferase; Q5AAJ8; purified Rtt109/Vps75, ThioGlo CoA-SH fluorescence, 4 h; inhibition, % at 34.9 µM; 330,000 compounds, 0.16% hits;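 active = inhibition of at least 50% in every replicate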
Target sequence (Q5AAJ8 whole entry, looked up): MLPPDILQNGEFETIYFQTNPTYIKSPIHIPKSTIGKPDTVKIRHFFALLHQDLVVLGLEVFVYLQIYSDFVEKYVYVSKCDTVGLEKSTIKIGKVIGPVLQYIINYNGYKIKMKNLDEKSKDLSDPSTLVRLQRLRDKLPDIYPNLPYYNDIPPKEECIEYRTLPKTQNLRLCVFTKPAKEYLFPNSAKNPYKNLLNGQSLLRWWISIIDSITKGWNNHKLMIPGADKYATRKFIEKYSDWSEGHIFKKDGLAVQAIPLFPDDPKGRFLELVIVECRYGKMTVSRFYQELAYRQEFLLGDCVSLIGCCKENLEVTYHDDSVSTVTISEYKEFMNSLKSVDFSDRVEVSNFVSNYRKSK
LANA-H2A inh – blocks KSHV LANA binding to histone H2A/H2B | inhibition, % (no concentration beside the values) | cell-free LANA-H2A/H2B peptide, fluorescence polarization | AID 2629 | 320,000 compounds, 0.6% hits; in the data active = inhibition mostly above about 10%, no sharp cut-off; inactive = mostly below about 6.7%
MOR ag counter – counter-screen for mouse HTR2A agonists: human mu opioid receptor agonists. activation, % at 9.3 µM. AID 624380. U2OS OPRM1 beta-arrestin PathHunter, luminescence; DMSO 0%, DAMGO 9.3 µM 100%. 2,300 compounds, 5.3% hits. shares compounds with m5-HT2A agonist;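 active = mean activation above the mean of DMSO-only wells plus 3 SD, cut at about 0.5% in these data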
HTR2A ag conf – mouse HTR2A agonism confirmed; shares compounds with m5-HT2A agonist; CHO-K1 PathHunter beta-arrestin recruitment, luminescence; DMSO 0%, 30 µM serotonin 100%; activation, % at 7.6 µM; 2,300 compounds, 19% hits; AID 624381;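 active = mean activation across triplicates above the hit threshold derived in the original primary screen, cut at about 15% in these data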
The depositor's hits bear a star; . = not tested or not shown.

SMILES	TLR9-MyD88 block	TLR4-MyD88 BLA	m5-HT2A agonist	NOD2-RIPK2 inh	Rtt109 HAT inh	LANA-H2A inh	MOR ag counter	HTR2A ag conf
Cc1ccn2cc(C(=O)N3CCCC(Nc4ccc(F)cc4)C3)nc2c1 (stereo unspecified)	-2.0	.	18.5*	-7.7	0.5	-4.8	-0.8	1.1
O=C(NCCN1CCN(c2ccccc2F)CC1)C1CCCN(S(=O)(=O)c2cnc[nH]2)C1 (stereo unspecified)	-7.3	2.4	19.0*	-1.5	-1.0	0.4	-0.6	60.3*
CCCC(=O)N1CCCC1(C)C(=O)Nc1ccc2nc(C)ccc2c1 (stereo unspecified)	.	.	1.6	-2.1	.	.	.	.
S=c1[nH]nc(-c2cccnc2)n1/N=C/C=C/c1ccccc1	3.8	-3.1	16.0*	-8.2	.	0.8	-0.8	-0.5
COc1ccc(NC(=O)C(c2cccc3ccccc23)n2c(=O)c(-c3ccco3)nc3ccccc32)cc1 (stereo unspecified)	.	.	1.4	1.9	.	.	.	.
COc1ccc(C(=O)N2CCCCC2c2cc(C(=O)NCc3ccccc3)no2)cc1 (stereo unspecified)	.	.	-3.8	-1.8	.	.	.	.
Cc1c(Br)cccc1NC(=O)C1(C)CCN1Cc1ccc(OC(C)C)cc1 (stereo unspecified)	.	.	-2.6	3.4	.	.	.	.
C=CCn1cnc2c(oc3ccccc32)c1=O	-5.4	.	-5.2	-10.1	1.6	-3.0	.	.
CCOC(=O)c1ccc(NC(=O)Cn2nc(C)c3ccccc3c2=O)cc1	3.5	.	6.4	-9.5	-1.3	-1.4	.	.
O=[N+]([O-])c1cccc(-c2nc(-c3cccs3)c(-c3cccs3)[nH]2)c1	-11.4	-9.3	-0.4	3.0	-7.0	0.2	.	.
CCCCNC(=O)C1(C)CCCCN1C(=O)c1ccc(C#N)cc1 (stereo unspecified)	.	.	-5.0	-13.4	.	.	.	.
CCCOC(=O)C(C)Sc1n[nH]c(=O)[nH]c1=O (stereo unspecified)	-3.5	-0.6	14.4*	-7.7	-5.7	-5.0	-0.6	-2.5
COc1ccc(COCC(O)CN2CCc3ccccc3C2)cc1OC (stereo unspecified)	-1.4	2.2	21.4*	0.1	-7.0	-3.6	-0.1	4.2
CCOC(=O)c1ccc(Oc2nc(OC)nc(N(C)C)n2)cc1	-1.5	-1.7	17.6*	2.2	17.9	-3.3	-0.6	-0.3
C[C@@H](O)C#Cc1ccc2c(c1)O[C@H](CN(C)C(=O)Nc1ccccc1)[C@@H](C)CN([C@@H](C)CO)S2(=O)=O	0.3	.	14.7*	-10.1	.	.	-0.2	8.4
COC(=O)c1ccc(CSc2nnc(NC(C)C)s2)o1	-3.8	-13.7	-0.8	-7.5	1.4	-1.4	.	.
CCN(CC)CCn1c(NC(=O)c2ccc(C)cc2)nc2ccccc21	-8.1	.	25.1*	-3.6	2.5	4.4	.	7.5
CC(=O)NCc1ccc2[nH]c(C)cc2c1	6.1	3.8	17.0*	3.6	3.6	0.5	-0.7	-0.1
Cc1cccc(-c2nsc(SCC(=O)Nc3nccs3)n2)c1	-5.0	-8.9	18.0*	-11.6	12.2	-0.7	0.0	-1.7
CCOc1ccc(OCC(=O)NCc2n[nH]c(=O)c3ccccc23)cc1	-9.0	.	16.0*	-2.7	-7.9	2.8	-0.7	-1.1
O=C(Nc1ccc(S(=O)(=O)N2CCCCCC2)cc1)c1ccco1	1.3	8.7	14.6*	-3.6	1.4	-0.4	-0.6	-2.3
Cc1ccc(SCC(=O)NC(=O)NCCC(C)C)c(C)c1	5.3	-17.3	3.1	1.2	1.4	0.3	.	.
N#Cc1c(/N=C/c2ccco2)sc2c1CCC2	-3.6	-3.0	-1.5	-7.8	-11.7	-2.9	.	.
Cc1cccc(N2C(=O)CS/C2=N\NC(=O)c2ccc(Br)cc2)c1C	2.5	-8.1	15.3*	-1.9	-1.9	-3.2	-0.7	-1.5
COc1ccc(-c2c(-c3cc(OC)cc(OC)c3)n(C)c3ccc(-c4cnc(OC)nc4)cc23)cc1	4.9	.	3.2	-6.8	15.6	0.7	.	.
SMILES	TLR9-MyD88 block	TLR4-MyD88 BLA	m5-HT2A agonist	NOD2-RIPK2 inh	Rtt109 HAT inh	LANA-H2A inh	MOR ag counter	HTR2A ag conf
COc1cc(OC)nc(NC(=O)CS(=O)(=O)c2ccccc2)n1	6.3	7.8	15.7*	-1.6	22.9	-0.6	0.1	2.6
O=C(O)/C=C\C(=O)Nc1ccc(N2CCN(c3ccc(Cl)c(Cl)c3)CC2)cc1	2.7	8.7	35.1*	-1.1	-0.9	-0.8	-0.6	-1.9
COCCNc1nc(NCc2cccc(OC)c2)c2sc(-c3ccccc3)cc2n1	.	.	-12.5	-5.0	.	.	.	.
Cc1cccc(C)c1NC(=O)CN(C)C(=O)C1CC(=O)N(c2cccc3ccccc23)C1 (stereo unspecified)	-1.1	.	0.4	-0.6	-6.8	.	.	.
Nc1ncnc2c1ncn2[C@@H]1O[C@H](CO)[C@@H](O)[C@H]1O	-0.8	-11.4	28.2*	-14.9	1.1	-0.5	-0.6	-2.0
Cc1ccc(C)c(CC(=O)N2CCCC(c3cc(C(=O)NCc4ccccc4)no3)C2)c1 (stereo unspecified)	.	.	1.0	7.5	.	.	.	.
CC1CC(C)CN(CCOc2cccc(Cl)c2Cl)C1 (stereo unspecified)	1.1	5.3	29.7*	3.8	1.9	-5.5	-0.4	78.0*
CCOC(=O)CN1C(=O)N[C@@H](c2cccc(C(F)(F)F)c2)[C@H](C(C)=O)[C@H]1C	-0.4	.	18.4*	0.7	-6.5	-3.1	-0.5	-4.3
CCOC(=O)c1c(NC(=O)c2ccccc2Cl)sc2c1CCc1ccccc1-2	7.3	8.2	-3.0	-4.3	12.6	-0.7	.	.
CC(=O)c1ccc2oc3ccccc3c(=O)c2c1	-0.3	.	9.0	-5.0	-16.7	6.8	.	.
COc1ccc(C(O)c2nc(-c3cccc(O)c3)cs2)cc1 (stereo unspecified)	.	.	16.6*	-11.0	.	.	-0.8	-0.9
COC(=O)[C@]12CCCCC=C1N(CCc1ccc(OC)c(OC)c1)C(=O)[C@H](CC(=O)NCCCN1CCCC1=O)C2	.	.	2.1	2.7	.	.	.	.
O=C(Nc1c(-c2ccc3c(c2)OCO3)[nH][nH]c1=O)c1ccccc1	.	.	0.4	-10.9	.	.	.	.
CCN(CC(=O)Nc1ccc(NC(C)=O)cc1)C(=O)CSCC(=O)Nc1ccc(C)cc1	0.1	.	0.8	-5.2	-3.8	-2.9	.	.
C[C@@H]1CN([C@@H](C)CO)C(=O)c2cc(C#CC3CCCCC3)cnc2O[C@@H]1CN(C)S(=O)(=O)c1ccc(F)cc1	-9.5	.	-0.4	-4.0	.	.	.	.
COc1ccc(-c2coc3c(C(=O)NCc4ccc(C(F)(F)F)cc4)cccc23)c(C)c1	.	.	-8.6	-5.9	.	.	.	.
COc1ccc(N2CCN(C(=O)c3ccc(CNS(=O)(=O)c4cc(C)ccc4C)cc3)CC2)cc1	12.9	.	25.4*	1.9	1.4	-13.0	-0.3	-0.1

Screening data deposited in PubChem BioAssay by several laboratories.
